Structures are written as SMILES. Unmarked numbers belong to inactive results. Cut-off read from the data, not from the text of the source: active = inhibition above about 55%; inactive = the rest.

The subject of this assay is SARS coronavirus 3C-like protease (3CLpro, nsp5). In words: blockers of SARS 3CLpro activity – biochemical, fluorescence, set 2, late-stage follow-up (AID 488984). The conditions noted are these: recombinant 3CLpro, fluorogenic peptide cleavage; at 100 µM; stronger effect = higher value.
Regarding `CC(C)(C)NC(=O)C(c1cccnc1)N(C(=O)Cc1cccc2ccccc12)C1CC1` (configuration not stated), the inhibition (usually the change of the read-out against control, counted positive when it falls) is 2.44%.

Consider `CC(C)(C)NC(=O)C(c1ccsc1)N(C(=O)c1ccco1)C1CC1` (configuration not stated), for which the inhibition was 7.74%.

As for `Cc1nc2ccccc2n1CC(=O)N(c1ccc(C(C)(C)C)cc1)C(C(=O)NC(C)(C)C)c1ccsc1` (configuration not stated), the inhibition is 2.02%.

Take `CC(C)c1ccc(N(C(=O)Cc2cccc3ccccc23)C(C(=O)NC(C)(C)C)c2cccnc2)cc1` (configuration not stated): the inhibition is -1.29%.

On to `CC(C)(C)NC(=O)C(c1ccsc1)N(C(=O)c1ccc(C(F)(F)F)nc1)c1ccc(OCF)cc1` (configuration not stated), for which the inhibition is 21.3%.

As for `CC(=O)Nc1ccc(N(C(=O)Cn2c(C)nc3ccccc32)C(C(=O)NC(C)(C)C)c2ccsc2)cc1` (configuration not stated), the inhibition is 2.27%.

As to `CC(C)(C)NC(=O)C(c1ccsc1)N(C(=O)c1n[nH]c2ccccc12)C1CC1` (configuration not stated), the inhibition is 13%.

`CC(C)(C)NC(=O)C(c1ccsc1)N(C(=O)Cc1c[nH]c2ccccc12)c1ccc(F)cc1` (configuration not stated): the inhibition is 17.7%.

Regarding `CC(C)(C)NC(=O)C(c1ccsc1)N(C(=O)c1ccc(C(F)(F)F)nc1)c1ccc(F)cc1` (configuration not stated), the inhibition was 9.21%.

Consider `CC(C)(C)NC(=O)C(c1cccnc1)N(C(=O)c1cccc2c1CCCC2)c1ccc(C(C)(C)C)cc1` (configuration not stated), for which the inhibition is 12.7%.

Turning to `CC(C)(C)NC(=O)C(c1cccnc1)N(C(=O)c1ccc(C(F)(F)F)nc1)c1ccc(C(C)(C)C)cc1` (configuration not stated), the inhibition is 8.39%.

Consider `CC(C)(C)NC(=O)C(c1ccsc1)N(C(=O)c1cccc2c1CCCC2)c1ccc(C(C)(C)C)cc1` (configuration not stated), for which the inhibition is 12.9%.
